Molecules are shown by their SMILES. Compounds without any hit were thinned out: in the full panel of roughly 83,000, 20% have a hit.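 Percent growth is the endpoint: 0 to 100 indicates growth inhibition (40 means 60% inhibition), 0 means no net growth, and negative values indicate cell death.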 Unmarked numbers belong to inactive results. The source made the active and inactive calls.

This experiment has as its system OVCAR-5 ovarian. The experiment is described as follows: NCI-60 one-dose screen, 48 h (100 = growth as untreated, 0 = no growth, -100 = all killed). The note with it: 10 µM unless noted. Here is the method:
Growth inhibition of the OVCAR-5 human tumor cell line is measured as a screen for anti-cancer activity. Cells are grown in 96 well plates and exposed to the test compound for 48 hours. Compounds are tested at a single concentration, which is 10^-5 M for most compounds. The reported endpoint is percent growth (GI% or GIPRCNT), where numbers from 0 - 100% represent growth inhibition, and numbers from -100% - 0 represent cell death. For example, a value of 40 represents 60% growth inhibition. A value of 0 means no net growth occurred over the course of the experiment. A value of -40 indicates 40% of cells at the beginning of the experiment died by the end of the experiment. A value of -100 means all cells are dead at the end of the experiment.
NCI-60 Human Tumor Cell Lines Screen was performed using the standard one-dose NCI protocol, which is described in more detail at https://dtp.cancer.gov/discovery_development/nci-60/default.htm.
Compounds with GIPRCNT values below 10 were considered active. Activity score was based on GIPRCNT using the following formula: […]
Score is 0 for GIPRCNT values of 100 or above, 50 for GIPRCNT values of 0, and 100 for GIPRCNT values of -100.
With `Cc1ccc2nc(C)c(-c3nnc(SCc4ccc(C#N)cc4)o3)n2c1`, the growth was 107%. The figure for `O=C(O)c1ccc2c(c1Cl)C(=O)c1ccccc1C2=O` is 102%. Then `S=C(c1ccc2c(c1)OCO2)N1CCN(c2ccccc2Cl)CC1`, with 97.6%; and `CCCc1cc2c(=O)c(C(=O)OC)c[nH]c2cc1N(CC)CC`, with 88.8%; and `COc1cc(/C=N/Nc2ncc(-c3cc4cc5c(cc4o3)OCO5)s2)cc(OC)c1OC`, with 98.2%. Then `CC1=C([Se]CC(OC(=O)[C@@H](CO)NC(=O)OC(C)(C)C)C(=O)NC(C)(C)C)C(=O)c2ccccc2C1=O` (stereo not given in full), with -100% (active); and `COC(=O)CCC1=C(C)C2=NC1=CC1=NC(=CC3=NC(=Cc4[nH]c(/c(=C(/C)O)c4C)=C2)C(C(C)=O)=C3C)C(C)=C1CCC(=O)OC`, with 111%. `C=C1C(=O)O[C@H]2[C@H]1CC/C(COC(=O)C(=O)c1cn(C)c3ccc(OC)cc13)=C\CC[C@@]1(C)O[C@@H]21`: the growth is -18.9% (active). `N#CC1=C(c2ccc(Br)cc2)NC(SCC(=O)c2ccc(Br)cc2)NC1=O` (stereo not given): the growth is 101%. Then `CCOC(=O)C/C(C)=N\NC(=O)c1ccncc1`, with 98.3%. Then `COc1cc(/C=C/C(=O)c2c(C)nc3ccccc3c2/C=C/c2ccc(C)cc2)cc(OC)c1OC`, with 17.7%; and `O=C(COc1ccc(/C=C2\Oc3ccccc3C2=O)cc1)c1ccc(Cl)cc1`, with 97.4%. Then `CCOC(=O)c1c(/C=C/C(=O)O)nc2ccccc2c1/C=C/c1ccccc1`, with 57.4%; and `Cn1cc(-c2csc(-c3ccccc3)n2)c2cccnc21`, with -44.2% [100 µM] (active); and `c1cc2ccc3cc2cc1CNCCOCCNCc1ccc2ccc(cc2c1)CNCCOCCNC3`, with -16.8% (active). Regarding `Cc1nc2c(c(N3CCCc4ccccc43)n1)CCC2`, the growth was 48.3%. Then `O=c1cc(-c2ccc(Cl)cc2)[nH]c2ccccc12`, with 91.7%; and `COc1ccc(-c2nc(SCCC(C)C)nc(N/N=C\c3ccccc3O)c2C#N)cc1`, with 99.7%. Then `CN(C)CC1=NC2SC=C(c3ccccc3)C2C(=O)N1CC#N` (stereo not given), with 89.7%; and `CCOC(=O)/C=C/c1cc2cc(-c3csc4ccccc34)ccc2[nH]1`, with 101%.

Take `COc1c(CCC[P+](c2ccccc2)(c2ccccc2)c2ccccc2)cc2c(c1OC)OCO2`: the growth was 30.4%. The figure for `COc1ccc2oc3c(C)c4c(c(C)c3c2c1)C(=O)N(Cc1ccccc1)C4=O` is 99.9%; for `COc1ccc(-c2nc(SCCC(C)C)nc(N/N=C\c3cccc([N+](=O)[O-])c3)c2C#N)cc1` it is 38.4%. As for `CCCCCCCCCCN(CCCCCCCCCC)CC(=O)c1ccc2cc(Br)c3ccccc3c2c1`, the growth is 95.3%. Then `CC1=CN2C(=O)C3C4=C(CCCC4)SC3N=C2CN1c1c(C)cccc1C` (stereo not given), with 94%.

Take `c1ccc(Nc2nc(-c3ccccn3)cs2)nc1`: the growth was 53%. The figure for `Cc1ccc(-n2c(-c3ccccc3)c(-c3ccccc3)c3c(SCC(=O)n4[nH]c(N)cc4=O)ncnc32)cc1` is 101%; for `Cn1c(=O)c2[nH]c(NN)nc2n(C)c1=O` it is 115%; for `CC(=O)O[C@]1(C(C)=O)CCC2C3C[C@H](C)C4=CC(=O)CC[C@]4(C)C3CC[C@@]21C` (stereo not given in full) it is 90.6%. Turning to `COc1cc(N=Nc2ccc(N)cc2)c(OC)cc1N=Nc1ccccc1.[Cl][Zn][Cl]`, the growth was 96.4%. Then `O=c1[nH][n+](-c2ccc(Cl)cc2)no1`, with 77%. Then `COC(=O)[C@]12CC[C@@H](C)[C@H](C)[C@@H]1C1=CC[C@@H]3[C@@]4(C)C(C=O)=C[C@@](C)(COC(=O)/C=C/c5ccccc5)[C@@H]4[C@H](O)C[C@@]3(C)[C@]1(C)CC2`, with 7.64% (active); and `CC/C=C\C/C=C\C[C@H](O)C/C=C1/C(=O)C=C[C@@H]1C/C=C\CCCC(=O)O`, with 65.3%. For the molecule `O=c1c2c3c(sc2nc(N/N=C/c2ccc(Br)cc2)n1Cc1ccccc1)CCCC3`, the growth was 78.3%. As to `Cc1cc(NCCCCNc2ccnc3cc(Cl)ccc23)nc(Nc2ccc(C(=O)N3CCCC3)cc2)n1`, the growth was 108%. The figure for `COc1ccc2c(c1)CCCN2c1c2ccccc2nc2ccccc12` is 28.3%; for `Cc1ccc(Cl)c(NS(=O)(=O)c2ccc(-c3cnc(C4CC4)o3)cc2)c1` it is 26.4%; for `CCCCn1c(=O)c2c(nc3n2CCCN3CCc2ccc(OCC(=O)NCCN(CC)CC)cc2)n(CCCC)c1=O` it is 94%. The figure for `CCc1c2c(nc3ccc(OC(=O)OCc4ccc(B5OC(C)(C)C(C)(C)O5)cc4)cc13)-c1cc3c(c(=O)n1C2)COC(=O)[C@]3(O)CC` is -16% (active); for `Cc1ccc(NS(=O)(=O)c2ccc3c(c2)C2OCCC2C(c2ccc(C(=O)C(C)C)cc2)N3)cc1C` (stereo not given) it is 60.6%.

Source of the values: PubChem BioAssay (NCI).
